According to PubChem BioAssay AID720540 (National Center for Advancing Translational Sciences (NCATS), 2013):
The whole screen tested about 1,300 compounds, of which about 460 (35%) were called active. Roughly 39% stayed inconclusive and do not appear here. The call rests on the fitted dose curve; in most records, active means well fitted inhibition curve with a large enough effect; inconclusive means small, poorly fitted or top-dose-only effect; inactive means flat fitted curve, though single readings scatter. Some of the results follow. The source holds several records for some structures; these can differ, active in one and inactive in another.

target: Protein phosphatase EYA2 (Homo sapiens) (UniProt O00167); assay: qHTS for Inhibitors of the Phosphatase Activity of Eya2: Confirmatory Assay for Cherry-picked Compounds; settings: purified EYA2 phosphatase activity, qHTS confirmation; series mostly up to 46.1 µM; further: nearly all actives have a fitted effect of over 65% in size
Excerpt: The Eya protein family is an essential co-activator of the Six1 transcription factor. Six1 is a developmental gene that is abnormally re-expressed in a large percentage of breast cancers. This over-expression plays a causal role in the initiation and metastatic development of breast cancers. The Eya family of protein is also found to contain a unique HAD phosphatase domain with protein tyrosine phosphatase activity which can potentially play a role in Six1-mediated breast tumorigenesis. Recently, Eya2 is found to dephosphorylate the histone variant H2AX and direct cells towards DNA repair instead of apoptosis in the event of DNA damage.
A 1536 well format, fluorescence based qHTS assay was developed and used to target the phosphatase activity of Eya2 (AID 488837). Inhibitors found against Eya2 could serve as potential therapeutic tools to inhibit Six1-mediated breast tumorigenesis and to increase the efficiency of radiation and certain chemo therapy. This assay assessed the activity of the primary screen cherry-picked compounds against Eya2. Inhibition is the desired outcome for this assay.
NIH Chemical Genomics Center [NCGC]
NIH Molecular Libraries Probe Centers Network [MLPCN]
Assay Submitter (PI): Rui Zhao, University of Colorado Denver
Eya2 enzyme and 3-O-methyl-fluorescein phosphate (OMFP) substrate working solutions were reconstituted in the buffer reagent consist of 50 mM HEPES pH 7.5, 50 mM NaCl, […], 0.05% BSA and 1 mM DTT. One and a half microliter of 0.2 uM Eya2 working solution was dispensed in a 1536 well Greiner plate (black, medium bind). Twenty-three nanoliter of test compounds and control compound EGTA was transferred to the assay plate using the Kalypsys robotic system equipped with a 1536 pin head. The plate was incubated at room temperature for 10 minutes. One and a half microliter of the 50 uM the OMFP substrate was then dispensed to the assay plate and incubated at room temperature for additional 10 min. The fluorescence signal was read using the PerkinElmer ViewLux plate reader using a 485 nm excitation and 525 nm emission filters. The data was normalized to the positive control for maximum inhibition and DMSO treated wells as negative control.
Potency means the concentration at half of the fitted maximal effect.

Protein phosphatase EYA2 (Homo sapiens), sequence (O00167 whole entry, looked up, the tested form may be a part): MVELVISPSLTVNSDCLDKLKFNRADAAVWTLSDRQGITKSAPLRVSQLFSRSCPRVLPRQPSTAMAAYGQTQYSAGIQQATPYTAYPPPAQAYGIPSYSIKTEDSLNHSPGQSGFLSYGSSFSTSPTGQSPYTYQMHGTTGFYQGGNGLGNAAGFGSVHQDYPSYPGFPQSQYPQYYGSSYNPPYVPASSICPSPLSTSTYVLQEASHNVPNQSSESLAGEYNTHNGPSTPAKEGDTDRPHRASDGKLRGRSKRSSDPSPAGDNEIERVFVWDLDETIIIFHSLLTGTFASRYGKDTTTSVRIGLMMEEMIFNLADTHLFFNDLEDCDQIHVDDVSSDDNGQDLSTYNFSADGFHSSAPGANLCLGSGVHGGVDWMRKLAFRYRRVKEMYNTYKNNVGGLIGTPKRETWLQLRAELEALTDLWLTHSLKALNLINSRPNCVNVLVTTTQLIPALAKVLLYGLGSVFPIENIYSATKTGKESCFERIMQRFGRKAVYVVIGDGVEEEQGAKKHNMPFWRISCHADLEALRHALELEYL

Row | SMILES | Potency
1 | O=C1NC(=O)N(c2ccc(Cl)cc2)C(=O)/C1=C\c1ccc(Sc2nc3ccccc3[nH]2)o1 | 13.5 µM (active)
2 | CC(N)[C@H](O)c1ccc(O)c(O)c1 (stereo not given in full) | inactive
3 | COc1ccccc1N1CCN(CCc2c[nH]c3cc4c(cc23)OCO4)CC1 | 19 µM (active)
4 | Cc1ccc(N2C(=O)NC(=O)/C(=C/c3ccc(OC(=O)c4cccs4)cc3)C2=O)cc1 | 12 µM (active)
5 | O=[N+]([O-])c1cc(C(F)(F)F)c(Cl)c([N+](=O)[O-])c1Nc1ncc(C(F)(F)F)cc1Cl | 21.3 µM (active)
6 | CN(C)c1ccc(C=C2C=CC=C2)cc1 | 19 µM (active) and inactive
7 | Cc1nc2ccccc2c(=O)n1-c1ccc(Cl)cc1[N+](=O)[O-] | inactive
8 | NC(Cc1cc(O)c(O)cc1O)C(=O)O (stereo not given) | 2.39 µM (active)
9 | CN(C)S(=O)(=O)c1ccc(C(=O)NNc2nc(-c3ccccc3)c3cc(Br)ccc3n2)cc1 | 8.49 µM (active)
10 | O=C(O)c1cc[c]([Sb](=[O])([OH])[OH])cc1[N+](=O)[O-] | 2.69 µM (active)
11 | COC1C(O)C(C)OC(OC2C(Oc3cccc4c(O)c5c(=O)oc6ccc(C)c7c(=O)oc(c34)c5c67)OC(C)C(O)C2O)C1O (stereo not given) | inactive
12 | CNc1ccc2nc3ccccc3[n+](C)c2c1 | 16.9 µM (active)
13 | COC(=O)C1=C(c2ccc(F)cc2OCc2ccccc2)C[C@@H]2CC[C@H]1N2C(=O)NCc1ccc(N(C)C)cc1 | 8.49 µM (active)
14 | O=C(O)CCCOc1ccc(Cl)cc1Cl | inactive
15 | CCOC(=O)c1cc2c(cn1)[C@@H](CCO)NC2 | inactive
16 | O=C1NC(=S)N(c2ccccc2)C(=O)/C1=C/c1ccco1 | 6.75 µM (active)
17 | CCOC(=O)CCCc1cc[c]([Sb](=[O])([OH])[OH])cc1 | 2.13 µM (active)
18 | COC(=O)C1=C(c2cccc(OCc3ccccc3)c2)C[C@@H]2CC[C@H]1N2C(=O)NCCCc1ccccc1 | inactive
19 | Cc1c(N=Nc2c(O)[nH]c(=O)[nH]c2=O)c(=O)n(-c2ccccc2)n1C | 2.13 µM (active)
20 | CN(C)c1ccc(N=Nc2ccccc2)cc1 | 5.36 µM (active)
21 | O=C(Cc1ccccc1)c1ccccn1 | 10.7 µM (active)
22 | C=C1C(=O)O[C@@H]2C[C@@H](C)[C@@H]3C=CC(=O)[C@@]3(C)[C@@H](OC(=O)CC(=O)O[C@H]3[C@@H]4C(=C)C(=O)O[C@@H]4C[C@@H](C)[C@@H]4C=CC(=O)[C@]43C)[C@H]12 | 10.7 µM (active)
23 | N[C@@H](Cc1cc(I)c(O)c(I)c1)C(=O)O | 9.53 µM (active)
24 | COc1ccc(-c2cc(=NCCC(=O)O)c3cc(C)ccc3o2)cc1 | 16.9 µM (active)
25 | C[C@H]1CCC[C@H](O)CCCCCc2cc(O)cc(O)c2C(=O)O1 | inactive
